Reference: publication PMC5540273 (PLoS ONE, 2017)

Assays:
[1] = test system: RAF1
[2] = test system: PRKD3
[3] = test system: PRKD2
[4] = test system: PLK4
[5] = test system: PRKX
[6] = test system: ROCK1
[7] = test system: PRKD1
[8] = test system: T1, PKAC-alpha
T1 construct: gene PRKACA

[9] = test system: RIOK1
[10] = test system: RIOK2
[11] = test system: RIOK3
[12] = test system: RIPK2
[13] = test system: RIPK4
[14] = test system: PLK1
[15] = test system: PLK2
[16] = test system: PLK3
[17] = test system: PRKCI
[18] = test system: PKN1
[19] = test system: T2, PYK2
T2 construct: gene PTK2B

[20] = test system: RIPK1
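Also: kd values determined as follow-up on hits from a single-replicate KINOMEscan panel screen.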

COC(=O)c1c(-c2ccccc2)c2cc(C(=O)O)ccc2c(=O)n1Cc1ccccc1
Kd [1]: 170 nM

Cc1cccc(-c2nc(Nc3cccc(C(N)=O)c3)c3ccccc3n2)n1 [GW876019]
Kd [2]: 820 nM

COc1ccc(Nc2nccc(NCCNC(=O)Nc3ccccc3F)n2)cc1 [GSK1379901]
Kd [3]: > 10000 nM

CN(C)CCN(C)C(=O)c1cc(-c2ccncc2)c(-c2ccc(Cl)c(O)c2)o1.Cl.Cl [SB-710397]
Kd [1]: 650 nM

COc1cc2ncnc(Nc3ccc4nc(-c5ccccc5)[nH]c4c3)c2cc1OC.Cl [GW282450]
Kd [4]: 1.6 µM

CC(=O)Nc1nc2cnc(Nc3cc(NC(=O)c4cccc(CCC#N)c4)ccc3C)nc2s1
Kd [1]: > 10000 nM

CC1=C(C(=O)Nc2cc3cn[nH]c3cc2F)C(c2ccc(C(F)(F)F)cc2)CC(=O)N1 (stereo not drawn) [GSK429286]
Kd [5]: 0.35 µM | Kd [6]: 2.7 nM

Cc1cccc(-c2nc(Nc3ccncc3)c3ccccc3n2)n1 [GW855857]
Kd [7]: 9.7 nM | Kd [3]: 17 nM

Cc1cccc(-c2nc(Nc3ccc4[nH]ncc4c3)c3ccccc3n2)n1 [GW857175]
Kd [7]: 19 nM | Kd [3]: 15 nM | Kd [2]: 11 nM

CSc1nn2c(=O)cc(N3CCOCC3)nc2n1Cc1cccc(C(F)(F)F)c1C [GSK2363608]
Kd [6]: 46 nM

Fc1cc(Cl)ccc1Nc1ccnc2cc(-c3ccc(CN4CCCCC4)o3)ccc12 [GW560116]
Kd [8]: > 10 µM

O=S(=O)(c1ccc(-c2ccnc3[nH]ccc23)cc1)N1CCCC1 [GSK846226]
Kd [8]: 0.26 µM | Kd [9]: 610 nM | Kd [10]: 960 nM | Kd [11]: 540 nM | Kd [6]: 330 nM

Cl.NC(=O)c1cccc(Nc2nccc(Nc3ccc(Oc4cccc(Cl)c4)c(Cl)c3)n2)c1 [GW659008]
Kd [12]: 44 nM

Cc1ccc(NC(=O)Nc2cccc(Cl)c2)cc1-c1ccc(C(=O)Nc2ccncc2)cc1 [GSK1398468]
Kd [5]: 7.4 µM | Kd [1]: 180 nM

CS(=O)(=O)c1ccc(-c2nc3n(c2-c2ccncc2)CCC3)cc1 [SKF-105942]
Kd [13]: > 10 µM

COc1cc2ncn(-c3cc(OCC4CCCO4)c(C(N)=O)s3)c2cc1OC (stereo not drawn) [GSK204607]
Kd [14]: 13 nM | Kd [15]: 4.4 nM | Kd [16]: 40 nM | Kd [17]: > 10 µM | Kd [11]: 670 nM

CCn1c(-c2ccccn2)nc2cnccc21 [SB-736398]
Kd [8]: > 10 µM | Kd [5]: > 10 µM

Cn1cncc1-c1ccc2ncnc(Nc3ccc(OCc4ccccc4)cc3)c2c1 [GW320571]
Kd [12]: 91 nM

Cc1cccc(-c2nc(C)cc(Nc3ccncc3)n2)n1 [GSK257997]
Kd [3]: 1100 nM | Kd [2]: 1000 nM | Kd [1]: > 10000 nM

COc1ccccc1CNC(=O)c1cc(C(=O)c2ccccc2C)c[nH]1 [GSK364507]
Kd [4]: > 10 µM

COc1cccc(-c2cc(-c3c[nH]nc3-c3ccccn3)ccn2)c1 [GW680338]
Kd [11]: 9600 nM

Cc1ccc(NC(=O)Nc2cc(C(C)(C)C)nn2-c2ccccc2)cc1 [GSK1014915]
Kd [1]: 270 nM

COc1ccc2nc(-c3cccc(C)n3)nc(Nc3ccncc3)c2c1 [GSK204919]
Kd [7]: 51 nM | Kd [3]: 34 nM | Kd [2]: 490 nM

CN1C(=O)C(Nc2ccc(Cl)c(C(=O)O)c2)=C(c2ccc(Cl)cc2)C1=O [SB-404290]
Kd [18]: > 10 µM

Cc1cccc(-c2cc(Nc3ccncc3)c3ccccc3n2)n1 [GSK223675]
Kd [7]: 100 nM | Kd [3]: 300 nM | Kd [2]: 210 nM

CC(C)(C)c1ccc(C(=O)Nc2cn3cc(Cl)ccc3n2)cc1
Kd [17]: > 10 µM | Kd [19]: > 10 µM

Cc1cccc(-c2nc(-c3ccc(S(C)(=O)=O)cc3)sc2-c2ccnc(NCCc3ccccc3)c2)c1
Kd [1]: 150 nM

Cc1cc(-c2ccc3c(c2)CC[C@@H](N[C@@H](C)c2ccccc2)C3)cnc1N.Cl [GW412617]
Kd [10]: 650 nM

Cc1cc(N2Cc3ccccc3C2)nc(Nc2ccc(S(=O)(=O)N3CCOCC3)cc2)n1.Cl [GSK1669917]
Kd [13]: > 10 µM

Clc1cc(Cl)cc(Nc2ccnc(Nc3cc(Cl)cc(Cl)c3)n2)c1 [GSK175726]
Kd [10]: 150 nM

Cl.O=C(Nc1cccc(-c2nn3ncccc3c2-c2ccnc(Nc3cccnc3)n2)c1)c1c(F)cccc1F [GSK312879]
Kd [1]: 430 nM

Nc1ncnc2[nH]c(-c3ccccc3)nc12 [AH5015]
Kd [4]: > 10 µM

CCCc1ccc(S(=O)(=O)NC2CCN(c3ccnc(Nc4ccc(F)cc4)n3)C2)cc1 (stereo not drawn) [GSK1379715]
Kd [8]: > 10 µM

COC(=O)c1c(-c2ccccc2)c2cc(OC)ccc2c(=O)n1Cc1ccccc1
Kd [1]: 390 nM

Cc1ccc(C(=O)Nc2ccc(Nc3ccnc4cc(-c5ccccn5)ccc34)cc2O)cc1.Cl [GW440146]
Kd [11]: > 10000 nM

Cc1nnc(-c2ccc3occ(-c4ccc(S(C)=O)cc4)c3c2)[nH]1 (stereo not drawn)
Kd [20]: > 10 µM
